# Measurements: PubChem BioAssay AID1942 (Johns Hopkins Ion Channel Center, 2009)
# Screen size: about 2,400 compounds; about 580 (24%) were called active. The list is a sample of the results. Values without a mark were called inactive.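 The calls were made as follows: active = activity change at or above the mean plus 3 SD of buffer wells without dofetilide, per plate; inactive = the rest.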
# Target: Potassium voltage-gated channel subfamily KQT member 2 (Rattus norvegicus) (UniProt O88943)
# Assay: KCNQ2 potentiation in CHO cells – cell-based, FluxOR thallium flux, counter-screen for hERG block protector project, confirmation (AID 1942);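 also: normalized value minus buffer-control mean plus three SD of buffer wells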
# Conditions: FluxOR thallium flux fluorescence, at 10 µM, active compounds read high
# Sequence of Potassium voltage-gated channel subfamily KQT member 2 (Rattus norvegicus) (O88943 whole entry, looked up): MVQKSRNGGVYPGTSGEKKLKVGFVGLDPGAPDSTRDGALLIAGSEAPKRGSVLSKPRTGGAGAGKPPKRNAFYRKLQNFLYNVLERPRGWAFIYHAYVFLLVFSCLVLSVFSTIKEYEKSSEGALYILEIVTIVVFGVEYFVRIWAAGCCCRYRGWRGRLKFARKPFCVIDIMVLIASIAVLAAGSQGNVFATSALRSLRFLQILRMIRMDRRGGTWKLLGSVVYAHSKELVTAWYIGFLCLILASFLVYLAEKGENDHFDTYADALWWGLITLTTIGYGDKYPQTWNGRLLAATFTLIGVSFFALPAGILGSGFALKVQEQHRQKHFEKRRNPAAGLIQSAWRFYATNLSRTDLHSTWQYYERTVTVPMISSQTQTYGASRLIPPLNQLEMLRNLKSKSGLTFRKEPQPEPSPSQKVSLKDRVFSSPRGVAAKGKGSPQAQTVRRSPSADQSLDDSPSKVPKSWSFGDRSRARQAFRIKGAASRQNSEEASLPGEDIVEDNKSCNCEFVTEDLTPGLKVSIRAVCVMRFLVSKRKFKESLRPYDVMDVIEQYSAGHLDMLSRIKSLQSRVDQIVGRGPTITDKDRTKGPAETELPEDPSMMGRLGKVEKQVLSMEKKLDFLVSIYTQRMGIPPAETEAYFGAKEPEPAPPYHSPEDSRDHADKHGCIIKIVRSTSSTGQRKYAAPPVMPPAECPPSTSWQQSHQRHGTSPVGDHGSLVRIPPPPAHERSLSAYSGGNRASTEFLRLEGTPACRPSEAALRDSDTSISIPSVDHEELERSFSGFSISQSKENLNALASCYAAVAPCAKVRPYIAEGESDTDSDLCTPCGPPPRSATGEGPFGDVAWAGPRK
row,Compound,"activity change, less the hit threshold"
1,Cc1[nH]c(=S)sc1Cc1ccc(Cl)c(Cl)c1,-16%
2,CCOc1ccc2nc(/N=C/c3nc(-c4ccc(Br)cc4)oc3O)sc2c1,-9.3%
3,COc1cc(S(=O)(=O)NCC2COCCO2)ccc1-n1cnnn1 (stereo not drawn),-13.9%
4,CC(C)Oc1ccccc1C1(c2ccccc2)NC(=O)NC1=O (stereo not drawn),-22.4%
5,Cc1ccc(NC(=O)c2noc3c2CCC3)cc1C,-19.4%
6,O=C(O)c1ccc(CNC(=O)C23CC4CC(CC(C4)C2)C3)cc1,-18.2%
7,COC(=O)c1ccc(NN=Nc2ccc(C)cc2)cc1,-4.6%
8,CC1CCN(C(=S)NC(=O)c2cccs2)CC1,2.2% (active)
9,CN1/C(=C/C=C(C#N)C#N)C=Cc2ccccc21,-17.6%
10,CN(Cc1ccccc1)C1CCN(Cc2ccccc2[N+](=O)[O-])CC1,-15.5%
11,CCC1CCc2c(sc(NC(=O)C3CC=CCC3C(=O)O)c2C#N)C1 (stereo not drawn),1.4% (active)
12,O=C(CCCc1c[nH]c2ccccc12)Nc1ccc(S(=O)(=O)Nc2ncccn2)cc1,-22%
13,CCC(C)c1ccccc1NC(=O)c1[nH]c(C)c(C(C)=O)c1C (stereo not drawn),-22.3%
14,S=c1nc(-c2ccccc2)c(-c2ccccc2)n[nH]1,-18.5%
15,FC(F)c1nnc2c(Cl)cc(C(F)(F)F)cn12,-8%
16,CC(C)(C)NS(=O)(=O)c1ccc(NC(=O)c2cc(-c3ccccc3)nc3ccccc23)cc1,-22%
17,CCc1ccccc1NC(=O)CC1CS(=O)(=O)CC1CC(=O)Nc1ccccc1CC (stereo not drawn),-17%
18,CCN(CC)C(=O)CN1C(=O)c2cccc3cccc(c23)C1=O,-24.8%
19,COc1ccc(-c2ccc3c(N)c(C(=O)c4ccc(OC)c(OC)c4)sc3n2)cc1,-11.8%
20,c1ccc2c(c1)c1ccccc1n1c(-c3ccc4c(c3)OCO4)nnc21,-10%
21,COc1ccc(OCC(=O)NNC(=O)C(=O)Nc2ccc(C)cc2)cc1,-23.7%

row,Compound,"activity change, less the hit threshold"
1,COc1cc(-c2nnc(SCC(=O)O)n2-c2ccccc2)cc(OC)c1OC,-13.9%
2,CN1C(=O)NC(c2cccc([N+](=O)[O-])c2)C2=C1CC(C)(C)CC2=O (stereo not drawn),-22.1%
3,COc1ccc(NC(=O)C(=O)NNC(=O)C(C)Oc2ccc(Cl)cc2Cl)cc1 (stereo not drawn),32.6% (active)
4,O=C(COc1ccc(Cl)cc1)NNC(=O)C(=O)NC1CCCCC1,-11.2%
5,COC(=O)c1c(NC(=O)c2ccco2)sc2c1C(C(=O)OC)CC2 (stereo not drawn),-18.3%
6,CC1CCC(N2CCN(C(=O)c3ccccc3F)CC2)CC1 (stereo not drawn),-9.6%
7,O=C(OCc1ccc([N+](=O)[O-])cc1)c1cc2ccccc2oc1=O,-21.1%
8,O=c1c(O)c(-c2cccs2)oc2ccccc12,95.3% (active)
9,CC(C)OC(=O)N(C)c1ccc(C(O)(C(F)(F)F)C(F)(F)F)cc1,-9.3%
10,Cc1nnc(N2C(=O)C(=O)/C(=C(\O)c3ccc4c(c3)CC(C)O4)C2c2ccccc2)s1 (stereo not drawn),-7.2%
11,C/C(=N\NC(=O)c1ccc(Cl)cc1)c1ccc(Br)s1,-6.9%
12,COc1ccc(C2N=C(c3ccccc3)C(C)(C)N2O)cc1 (stereo not drawn),-18.6%
13,CSc1nc2ccc(S(=O)(=O)N3CCc4ccccc43)cc2s1,-21.8%
14,Cc1cccc(C(=O)CC(=O)c2cc(Cl)ccc2O)c1,-14.2%
15,O=C(CSc1cn(CC(=O)N2CCCC2)c2ccccc12)NCC1CCCO1 (stereo not drawn),-27.5%
16,COC(=O)C1CCCN1C(=O)COc1ccc(Cl)cc1Br (stereo not drawn),8.6% (active)
17,O=c1c2ccc(Cl)cc2nc(-c2cccc(C(F)(F)F)c2)n1O,118% (active)
18,O=C1NC(=S)SC1=C1CCCCCC1,58.8% (active)
19,Cc1cc(=O)[nH]c(SCC(=O)NC2CCCCC2)n1,-14.4%
20,COc1ccc(NC(=O)CN2C(=O)S/C(=C/c3cccn3-c3ccc(C(=O)O)cc3)C2=O)cc1,-22.6%
21,Cc1ccccc1NC1=NC(=S)N(c2ccccc2)C12CCCCC2,11.4% (active)

row,Compound,"activity change, less the hit threshold"
1,O=C1c2ccccc2C(=O)N1Cc1cc(-c2ccccc2Cl)no1,-14.4%
2,NC(=O)c1ccsc1NC(=O)CS(=O)(=O)c1ccccc1,-4.3%
3,CC(C(=O)N1CCN(c2ccc([N+](=O)[O-])cc2)CC1)N1C(=O)C2CC=CCC2C1=O (stereo not drawn),-20.1%
4,O=C(Nc1ccc(Cl)cc1Cl)c1n[nH]c(Cn2cncn2)n1,-6%
5,CCOC(=O)N1CCC(N2C(=O)c3ccccc3C2Nc2cccnc2)CC1 (stereo not drawn),-1.9%
6,S=c1nc(C2CCCCC2)[nH]c2ccccc12,4.1% (active)
7,COc1ccc(NC(=S)NC(=O)c2ccc(Br)o2)cc1,11.8% (active)
8,O=C(NC1CCN(c2ncccn2)CC1)c1c(F)cccc1F,-9.6%
9,CCOC(=O)c1c(NC(=O)CN2CCN(C(=O)c3ccco3)CC2)sc2c1CCCC2,17.6% (active)
10,O=C(N/N=C\c1coc2ccccc2c1=O)c1ccco1,-15.7%
11,CNC(=O)CSc1nnc(-c2ccco2)n1-c1ccccc1,-16.7%
12,O=C(CSc1ccccc1)N1CCN(S(=O)(=O)c2cccs2)CC1,-6.8%
13,COc1ccc(C(=O)NC(=S)N2CCC(C)CC2)cc1,-13.2%
14,O=C(NC(=S)N1CCCC1)c1ccc(Cl)cc1,4.3% (active)
15,Cc1ccc2[nH]c(C(=O)O)c(-c3ccccc3)c2c1,-8.1%
16,CC(C)C1Cc2c(sc3[nH]c(=S)n(Cc4ccccc4)c(=O)c23)CO1 (stereo not drawn),19.3% (active)
17,O=C(Nc1ccccc1C(=O)O)c1cccc(NC(=O)c2ccco2)c1,-3.3%
18,COc1cc(OC)cc(C(=O)OCC(=O)N(C)c2ccccc2)c1,-28%
19,CC(C)C12CN3CC(C(C)C)(CN(C1)C31C(=O)Nc3ccccc31)C2=O (stereo not drawn),-24.3%
20,Cn1cnnc1SCC(=O)NCc1ccccc1,-24.1%
21,CCC(C)NC(=O)Cn1nc(C(F)(F)F)c2c1CCCC2 (stereo not drawn),-23.4%
